D1 ag = Allosteric Agonists of the Human D1 Dopamine Receptor: qHTS | activation, % at 2 µM | 1% of 360,000 active | HEK293 T-REx D1 cells, calcium flux, agonist mode | AID 504660, 2011 | D(1A) dopamine receptor (Homo sapiens), P21728
Target sequence (P21728 whole entry, looked up): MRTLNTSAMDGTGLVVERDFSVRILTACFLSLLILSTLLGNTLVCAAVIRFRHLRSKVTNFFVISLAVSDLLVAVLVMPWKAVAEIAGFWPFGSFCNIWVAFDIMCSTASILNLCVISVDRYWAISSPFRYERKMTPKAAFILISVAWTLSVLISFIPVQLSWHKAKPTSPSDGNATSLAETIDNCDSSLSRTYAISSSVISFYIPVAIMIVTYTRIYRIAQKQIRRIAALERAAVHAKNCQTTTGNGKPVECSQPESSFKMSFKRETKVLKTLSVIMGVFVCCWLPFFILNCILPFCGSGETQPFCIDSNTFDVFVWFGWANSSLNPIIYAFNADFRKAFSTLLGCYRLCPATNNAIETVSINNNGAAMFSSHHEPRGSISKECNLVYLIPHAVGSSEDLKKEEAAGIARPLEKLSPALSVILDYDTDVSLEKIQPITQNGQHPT
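Agonism was scored from calcium flux recorded over 180 s (1 read/s) after pintool compound addition, following a 10-cycle baseline. Cells were inducible force-coupled HEK293 TREx D1, plated overnight at 30 C and loaded with no-wash calcium dye.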
TRHR PAM = qHTS for Small Molecule Agonists and Allosteric Enhancers of Human TRH Receptor: Primary Screen for Enhancers; Thyrotropin-releasing hormone receptor (Homo sapiens), P34981; TRHR cells, fluo-8 calcium fluorescence, EC20 TRH enhancement; enhancement, % at 2 µM; 0.66% of 360,000 active; AID 493056, 2011; in the data active means enhancement above about 30%
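Enhancer read-out: after compound pinning and an initial kinetic agonist-mode read, an EC20 of TRH (10 nM final) was injected and fluo-8 calcium signal (Ex 480/Em 530) followed at 1 s/cycle for 100 cycles in TRHR-expressing cells.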
Epigenetic reg = Quantitative High-Throughput Screen for Regulators of Epigenetic Control. murine LDR cells, GFP reporter derepression, 30 h. 0.2% of 280,000 active. Potency, µM (top dose mostly 53.9 µM), hits mostly activators; active means well fitted activation curve with a large enough effect; inconclusive means small, poorly fitted or top-dose-only effect; further: nearly all actives have a fitted effect of over 60% in size
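In this reporter-derepression format, murine cells bearing a silenced integrated CMV-GFP locus incubate with test compound (30 h, 37 C), then are washed and imaged; fluorescent objects of 20–120 um count as induced cells.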
D1 antagonist = Antagonist of Human D 1 Dopamine Receptor: qHTS; D(1A) dopamine receptor (Homo sapiens), P21728; HEK293 TREx D1 cells, calcium flux, dopamine EC80; active compounds read low; activity change, negative = inhibition, % at 10 µM; 3.2% of 360,000 active; AID 504652, 2011; in the data active means activity change below about -30%
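Using tetracycline-induced force-coupled D1 Hek293 cells and a calcium dye, signals were followed for 180 s after compound, then for 180 s after EC80 dopamine, to detect inhibitors.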
D1 potentiator = Potentiators of Human D1 Dopamine Receptor: qHTS; D(1A) dopamine receptor (Homo sapiens), P21728; HEK293 TREx D1 cells, calcium flux, dopamine EC20 potentiation; potentiation, % at 10 µM; 0.036% of 360,000 active; in the data active means potentiation above about 30%
TRHR agonist = qHTS for Small Molecule Agonists and Allosteric Enhancers of Human TRH Receptor: Primary Screen for Agonists | TRHR cells, calcium flux fluo-8, FDSS agonist mode | activation, % at 2 µM | 0.18% of 360,000 active
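Fluo-8-loaded TRHR cells; 10 s baseline, compound added, kinetic Ca2+ fluorescence read 1/s, agonist mode.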
Each line names hits and unclear results; the compound was inactive in the other large screens; ! = not confirmed by another sample. Compounds with a hit are over-represented: about 4.6% of the library has one in this group of screens. Unless noted, no stated cut-off is given here; in the data, active means activation above about 30%; inactive means the rest.

CCc1nnc(NS(=O)(=O)c2ccc(NC(=S)NC(=O)c3ccc(Br)cc3)cc2)s1	TRHR PAM 35
O=C(CN1C(=O)C2C3C=CC(C3)C2C1=O)NCc1ccco1 (centres undefined)	D1 potentiator 31
C=CC[C@](C)(Nc1ccc(OC)cc1)C(=O)OCC	none (no result: D1 ag, TRHR PAM, D1 antagonist, D1 potentiator, TRHR agonist)
CN1/C(=C\C=O)C(C)(C)c2ccccc21	none
C/C(=N\NC(N)=O)c1cccc(Cl)c1	none
CCOC(=O)c1sc(N(Cc2ccccc2)C(=O)CCl)nc1C	none (no result: Epigenetic reg)
Cc1csc(C2=C(O)CN(CCc3ccccc3)C2=N)n1	D1 antagonist -40
CCOc1ccccc1NC(=O)Cn1ncc2c(=O)oc3ccc(C)cc3c21	none
COc1cccc(NC(=O)c2ccccc2-c2nc(-c3ccc(Cl)cc3)no2)c1	D1 antagonist -33.3
CCOC(=O)c1c(S(=O)(=O)N2CCCC(C(=O)Nc3cccc(Cl)c3)C2)c(C)n(C)c1C (centres undefined)	none
Cc1c(C)n(Cc2ccccc2)c2ccc(C(=O)NCC(C)c3ccccc3)cc12 (centres undefined)	none
Cc1ccc(-c2nnc(Nc3ccc(Br)cc3)c3ccccc23)cc1S(=O)(=O)NCC1CCCO1 (centres undefined)	none
CCOc1ccccc1N(CC(=O)Nc1ccccc1C(=O)O)S(C)(=O)=O	D1 antagonist -45
Cc1ccccc1NS(=O)(=O)c1nnc(NC(=O)c2ccco2)s1	Epigenetic reg inconclusive
C=CCN1C(=O)/C(=C/C=C2/N(CC)c3ccc(S(=O)(=O)N(C)C)cc3N2CC)SC1=S	D1 ag 118, TRHR agonist 45
CC(C)N(C(=O)CSc1ccc(S(=O)(=O)N2CCCCC2)cn1)c1ccccc1	D1 antagonist -37 (no result: Epigenetic reg)
CCN(CC)CCNC(=O)c1ccc(NC(=O)c2cc(-c3ccco3)nc3ccccc23)cc1	D1 antagonist -39.8 (no result: Epigenetic reg)
Cc1cc(C)nc(NC(=O)/C=C/c2ccc(Cl)cc2Cl)c1	none
CCc1ccc2[nH]c(=O)c(CN(Cc3ccccc3)Cc3nnnn3Cc3ccco3)cc2c1	none
O=C(NCCN1CCN(c2ccccc2)CC1)Nc1ccc(Cl)cc1	D1 ag 30, D1 antagonist -32 (no result: Epigenetic reg)
CCCOC(=O)c1ccc2c(c1)C(=O)N(c1ccccc1)C2=O	D1 antagonist -35
Cc1ccc(C(C)C)c(OCC(O)CN2CCN(c3ccccc3F)CC2)c1 (centres undefined)	D1 antagonist -34.0
CCCCC(=O)Nc1ccc(C(=O)OCc2cc(=O)n3ccsc3n2)cc1	none
COc1cc(C(C)=O)ccc1OCC(O)CN1CCN(c2ccccc2)CC1 (centres undefined)	none (no result: Epigenetic reg)
C=CCC(C)(O)/C=C/c1ccccc1 (centres undefined)	none (no result: D1 ag, TRHR PAM, D1 antagonist, D1 potentiator, TRHR agonist)
Cc1ccc2nc(-c3cc(-c4ccccc4)no3)cn2c1	D1 antagonist -53.3
COc1ccc(OC)c(CNc2ccc([N+](=O)[O-])cc2C)c1	D1 antagonist -37
CCOC(=O)CSc1nc(-c2ccccc2)nc2ccc(C)cc12	D1 antagonist -35
COc1ccc(/C=C/C(=O)Nc2ccc3nc(N4CCC(C)CC4)cc(C)c3c2)cc1	Epigenetic reg 22.4µM
COc1ccc(CNC(=S)Nc2ccccc2)cc1Cl	none (no result: Epigenetic reg)
O=C(CCn1c(=O)sc2ccccc21)NCc1ccco1	D1 ag 79
O=c1[nH][nH]cc1C=Nc1ccc(Oc2ccccc2)cc1	none
O=C1CCC[C@@H](C2=CCCCC2=O)C1	none (no result: D1 ag, TRHR PAM, D1 antagonist, D1 potentiator, TRHR agonist)

From PubChem
